Assay outcomes as filed in PubChem BioAssay.
In the library only some 8% were active in any assay of this set; here they are far more common.
HCV inhibitor: blocks hepatitis C virus; Huh7.5.1 HCVcc-Cre infection, luciferase reporter, 44 h; Potency, µM (doses to about 41.8 µM), inactives show at the top dose activity change, negative = inhibition, hits mostly inhibitors; actives 3.4% (n = 340,000); AID 651820; active = well fitted inhibition curve with a large enough effect; inconclusive = small, poorly fitted or top-dose-only effect, or another doubt; inactive = no such curve, though single readings can be large or run the other way; note: potency is the fitted concentration of half-maximal effect; % is set by controls: 0 for no effect and ±100 for the full control effect
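Cells seeded at 1,000/well and cultured 4 h, then compounds added followed by HCVcc-Cre virus (~0.5 moi). After 44 h further culture, luciferase substrate was added, plates held 15 min at room temperature, and luminescence read for 15 sec.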
Lassa entry inh: inhibitors of Lassa virus binding or cell entry. Lassa virus pseudotype entry inhibition, cell reporter. Potency, µM (top dose mostly 37.9 µM), for the others: at the top dose activity change, negative = inhibition, most hits filed as inhibitors. actives 1.2% (n = 300,000). AID 540256; calls by dose curve; tested in HEK293 cells; note: potency is the fitted concentration of half-maximal effect; % is set by controls: 0 for no effect and ±100 for the full control effect; nearly all actives have a fitted effect of over 50% in size
HCMV antiviral: blocks human cytomegalovirus replication | AID 1259415 | HFF cells, HCMV-luciferase reporter, 72 h; stronger effect = lower value | actives 4.5% (n = 410,000) | activity change, negative = inhibition, % at 57.5 µM; in the data active = activity change below about -60%; inconclusive = no clear call, values can overlap the other calls; inactive = above about -39%; note: % is set by controls: 0 for no effect and ±100 for the full control effect
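Screen run at 2 compound doses on HFFs infected with reporter HCMV, MOI 1 PFU/cell. Luciferase activity from cell lysates at 72 h post infection gave inhibition relative to buffer-only and Salinomycin wells.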
FMDV inh: foot and mouth disease virus antiviral activity | actives 1.2% (n = 410,000) | FMDV antiviral cell-based qHTS | Potency, µM (highest dose often 57.9 µM), without a hit: top-dose activity change, negative = inhibition, actives largely listed as inhibitors; calls by dose curve; tested in HEK293T cells; note: read-out not given here; potency is the fitted concentration of half-maximal effect; % is set by controls: 0 for no effect and ±100 for the full control effect; nearly all actives have a fitted effect of over 45% in size
MARV entry inh: Marburg virus entry inhibition; Marburg virus pseudotyped entry inhibition, cell reporter; Potency, µM (series often up to 37.8 µM), for inactives: top-dose activity change, negative = inhibition, actives largely listed as inhibitors; actives 1.8% (n = 300,000); AID 540276; calls by dose curve; tested in HEK293 cells; note: potency is the fitted concentration of half-maximal effect; % is set by controls: 0 for no effect and ±100 for the full control effect
SARS PLP yeast: SARS-CoV PLP inhibition in yeast. S. cerevisiae expressing SARS-CoV PLpro, growth rescue. Potency, µM (top dose mostly 32.9 µM), for inactives: at the highest dose activity, positive = growth rescue, actives largely listed as activators. AID 485353. actives 0.19% (n = 330,000); calls by dose curve; note: potency is the fitted concentration of half-maximal effect; 0% is about no effect; nearly all actives have a fitted effect of over 55% in size
* hit, by the source's call; ? = inconclusive; · = no result shown; ! = not active in a repeat; [ ] = dose if it differs, or a comment.

SMILES	HCV inhibitor	Lassa entry inh	HCMV antiviral	FMDV inh	MARV entry inh	SARS PLP yeast
CCCN1[C@@H]2c3cccc(=O)n3C[C@H]1[C@H](CO)[C@H]2C(=O)NC1Cc2ccccc2C1	·	·	-10	·	·	·
COc1cccc(NC(=O)Nc2cc(-c3cn4cccnc4n3)ccc2OC)c1	·	3%[46.1 µM]	94	32%	0%[46.1 µM]	·
CC1(C(=O)Nc2ccc3c(c2)OCCO3)CCC(=O)N1C1CC1 (centres undefined)	·	·	-100*	-10%	·	·
Cc1ccc(C2(c3ccc(C)cc3)CC2C(=O)NC(C)C)cc1 (centres undefined)	-9%	-3%[46.1 µM]	-23	-13%	13µM*	-2%
CCn1c(C(=O)N2CCC(C(=O)NCc3ccc(OC)cc3)CC2)cc2sccc21	-29%	?	·	-18%	-5%[46.1 µM]	0%
CC(C)N(Cc1nccn1C)C(=O)c1cc(COc2ccc(F)cc2Cl)on1	-54%	-4%	-97*	-11%	1%	1%
COC(=O)c1ccc2c(=O)n(CCc3ccc(S(N)(=O)=O)cc3)c(SCC(=O)C(C)(C)C)nc2c1	·	?	-22	-4%	·	·
Nc1nc(N)c2cc(Sc3ccc4ccccc4c3)ccc2n1	11µM*	·	-84*	?	·	-1%
Nc1ccc(S(=O)(=O)c2ccc(N)nc2)cc1	21%	15%[46.1 µM]	-11	-10%	-2%[46.1 µM]	·
O=C(Nc1ccc(Cl)cc1)N1CCN(c2ccc3nnc(-c4ccccc4)n3n2)CC1	·	·	-81*	-7%	-26%[46.1 µM]	·
CN(C)CCCC1(c2ccc(F)cc2)OCc2cc(C#N)ccc21 (centres undefined)	?	?	0	-16%	16µM*!	-6%
COc1cc(/C=C(/C)[N+](=O)[O-])ccc1OCc1ccccc1Cl	?	?	·	22µM*	6.5µM*	-81%
Cc1ccc(NC(=O)/C=C/c2ccc([N+](=O)[O-])s2)cc1	?	10µM*	-96*	0%	14µM*	-1%
CCOC(=O)C1=CNS(=O)(=O)NC1c1ccc2ccccc2c1 (centres undefined)	6.3µM*	·	2	-3%	·	17%
CCOC(=O)c1cc(C)n(Cc2cccc(OC)c2OC)c1C	?	-14%	-31	?	-15%	-9%
O=C(OCc1cc(=O)n2cc(Br)ccc2n1)C1COc2ccccc2O1 (centres undefined)	13%	19%	-65*	3%	14%	-7%
COC(=O)[C@]12C[C@@H]3CCN(C(=O)N[C@@H]1c1ccccc1)[C@@]32C	·	?	·	·	76%[14.2 µM]	·
Cc1occc1C(=O)N/N=C/C(Br)=C\c1ccccc1	?	13µM*	33	?	?	-6%
COC1=C(C2C(OC)CCC3CCCCC32)C2=C(CCCC2)CC1 (centres undefined)	·	·	·	·	6%[14.2 µM]	·
CCCCCc1ccc(-c2cn(Cc3ccc(C(=O)c4ccccc4)cc3)nn2)cc1	14%	·	15	0%	·	1%
O=C1CCCc2cc(S(=O)(=O)N3CCCC(C(=O)Nc4ccc(F)c(Cl)c4)C3)ccc2N1 (centres undefined)	·	-27%[46.1 µM]	-40	32µM*	·	·
COc1ccc(OC)c(CN2CCOc3ccc(C(O)c4cccnc4)cc3C2)c1 (centres undefined)	·	·	·	-4%	·	·
O=C(Nc1ccc2c(c1)OCO2)C1Cc2c(-c3ccc4c(c3)OCO4)ccnc2O1 (centres undefined)	·	·	-62*	-27%	·	·
Cc1ccc(C(=O)NC(=S)Nc2ccc(NC(=O)c3cccc(Cl)c3)cc2)cc1	-11%	2.3µM*	?	3%	1.3µM*	6%
COc1ccc(C(=O)c2ccc(N(C)C)cc2)c(OC)c1	?	-28%	66	13%	?	5%
C=CCOc1ccc(CNc2nccs2)cc1OC	10µM*	7%	13	7%	8%	-8%
Cc1cc(/C=C(\C#N)C(=O)NC2CC2)c(C)[nH]1	2%	?	119	26%	?	5%
CC(C)c1cccc(-c2csc(C(C)(O)c3ccncc3)n2)c1 (centres undefined)	·	·	-77*	?	·	·
